Shown are actives, neighbours in structure and some others; about 22% of the full set was active somewhere.
CYP2C19 activ: human CYP2C19 activators, primary screen, biochemical, luminescence; 96,000 tested, under 10 active; AID 1025, 2008; activation factor at 5 µM; recombinant CYP2C19, luciferin-H EGE luminescence; stronger effect = higher value; 0 = fully inhibited enzyme, 1 = untreated enzyme;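 active = activation factor of at least 2 at 5 µM in the primary screen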
Target sequence (P33261 whole entry, looked up): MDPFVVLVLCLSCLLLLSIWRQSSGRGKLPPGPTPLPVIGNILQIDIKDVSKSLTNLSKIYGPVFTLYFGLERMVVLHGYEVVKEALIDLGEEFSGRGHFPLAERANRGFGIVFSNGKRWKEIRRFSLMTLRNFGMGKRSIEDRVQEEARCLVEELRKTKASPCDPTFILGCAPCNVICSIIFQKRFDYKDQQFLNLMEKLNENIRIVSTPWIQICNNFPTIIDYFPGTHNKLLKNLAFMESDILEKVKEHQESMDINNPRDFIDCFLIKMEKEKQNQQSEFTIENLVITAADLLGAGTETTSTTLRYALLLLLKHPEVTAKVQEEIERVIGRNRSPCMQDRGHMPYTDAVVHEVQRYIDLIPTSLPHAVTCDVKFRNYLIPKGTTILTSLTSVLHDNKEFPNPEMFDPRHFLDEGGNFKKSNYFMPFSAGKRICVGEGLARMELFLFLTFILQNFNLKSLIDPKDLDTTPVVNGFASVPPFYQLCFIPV
CYP2C9 act: human CYP2C9 activators, primary screen, biochemical, luminescence | AID 1024, 2008 | recombinant CYP2C9, luciferin-H conversion; stronger effect = higher value; factor 1 = untreated enzyme, 0 = blocked | Cytochrome P450 2C9 (Homo sapiens), P11712 | actives 1.4% (n = 96,000) | activation factor at 5 µM;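 active = activation factor of 2 or more for CYP2C9 at a 5 µM dose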
F-actin modifier: modifiers of F-actin cytoskeleton organization, primary screen, imaging, HUVEC, phalloidin staining, high-content imaging; actives 0.18% (n = 91,000); inhibition, % at 2 µM; HUVEC TNFa F-actin phalloidin imaging;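 active = inhibition above the batch mean plus 3 SD and confirmed as a hit by visual image inspection, cut at about 30% in these data, passing the limit was not always enough; inconclusive = above the inhibition threshold but rejected on visual inspection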
CYP2C9 inhib: blockers of cytochrome P450 2C9 activity – biochemical, luminescence, ADME assay, primary screen; P11712; CYP2C9 Supersomes, luciferin-H conversion; inhibition, % at 5 µM; actives 20% (n = 96,000); AID 777, 2007;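 active = blocking of liver enzyme CYP2C9 beyond about 50% at 5 µM, limit read from the data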
E-sel TNF inh: E-selectin induction blockers in HUVEC – imaging, immunofluorescence, high content, primary screen; HUVEC TNFa-induced E-selectin immunofluorescence; inhibition, % at 2 µM; actives 0.71% (n = 120,000); AID 1246, 2008;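 active = inhibition above the batch mean plus 3 SD, and confirmed as a hit on visual image review, cut at about 43% in these data; inconclusive = passes the inhibition cutoff but fails visual image review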
CYP2C19 inh: blockers of cytochrome P450 2C19 activity – biochemical, luminescence, ADME assay, primary screen | P33261 | AID 778, 2007 | inhibition, % at 5 µM | CYP2C19 Supersomes, luciferin-H EGE luminescence, 30 min | actives 21% (n = 96,000);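 active = CYP2C19 inhibition above a set limit at 5 µM in the primary screen, cut at about 50% in these data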
Large screens that a line does not name were inactive.

CC(OC(=O)c1ccco1)C(=O)NC1CCCCC1 (stereo not given)	E-sel TNF inh 86
COc1ccccc1-n1nnnc1SCC(=O)NC1CCCC1	CYP2C9 act 2.3
O=C1c2ccccc2C(=O)N1CCc1nc(-c2ccc(Cl)cc2)no1	none
COc1ccc(C2C(C#N)=C(N)OC(C(C)(C)C)=C2C#N)cc1OC (stereo not given)	CYP2C9 inhib 90, CYP2C19 inh 61 (no result: E-sel TNF inh)
CCC(C(=O)NC1CCCC1)N(Cc1ccco1)C(=O)Cn1nnc(-c2ccc(C)cc2)n1 (stereo not given)	CYP2C9 inhib 72, CYP2C19 inh 83
CSc1ccc(CNc2ccccn2)cc1	CYP2C19 inh 63 (no result: E-sel TNF inh)
Cc1nn(-c2nc3ccccc3[nH]2)c(N)c1-c1ccc(Cl)cc1	none
COc1ccc(/C=C/C(=O)NC2CCCCCC2)cc1S(=O)(=O)N1CCOCC1	none (no result: CYP2C19 activ, CYP2C9 act, F-actin modifier, CYP2C9 inhib, CYP2C19 inh)
C[C@H](NC(=O)Nc1ccccc1F)C(=O)O	none
O=C(O)c1cn(-c2ccc(F)c(F)c2)c2c(F)c(F)c(F)c(F)c2c1=O	none
O=C(NCCN1CCOCC1)C1CCC(=O)N1C1CCCCC1 (stereo not given)	none (no result: E-sel TNF inh)
C/C(N)=C(/C#N)C(=O)CSc1nnc(Nc2cccc(C)c2C)s1	CYP2C9 inhib 66.1, CYP2C19 inh 66.1 (no result: E-sel TNF inh)
COc1cccc(Cn2c(-c3nonc3N)nc3ccccc32)c1	none
Cc1cc(NS(=O)(=O)Cc2ccccc2)no1	none
CCn1c(=O)c2c3c(sc2n2c(=S)[nH]nc12)CCC3	CYP2C9 inhib 97, CYP2C19 inh 80
O=[N+]([O-])c1ccc(O)c(-c2nn[nH]n2)c1	CYP2C9 inhib 83, CYP2C19 inh 70
Cc1cccc(C(=O)NC(=S)Nc2ccc(N3CCOCC3)cc2)c1	none (no result: CYP2C19 activ, CYP2C9 act, F-actin modifier, CYP2C9 inhib, CYP2C19 inh)
Cc1nnc2sc(-c3ccccn3)nn12	none (no result: F-actin modifier)
COc1ccc(NC(=O)CSc2nnc(Cc3cccn3C)n2CCc2ccccc2)c(OC)c1	CYP2C19 inh 75
COc1ccc(C2c3c(oc4ccccc4c3=O)C(=O)N2CC2CCCO2)cc1 (stereo not given)	none
COc1cc(-n2ccnc2SC)c(Cl)cc1Cl	CYP2C19 inh 53.6
CC(C)C(=O)c1cc2c(cc1NC(=O)Nc1cccc3ccccc13)OCCO2	none
Cc1ccc(NC(=O)C2CCCN(S(=O)(=O)c3ccc4c(c3)oc(=O)n4C)C2)nc1 (stereo not given)	none (no result: F-actin modifier)
COc1ccc(-n2c(Cc3cccn3C)nnc2SCC(=O)Nc2ccccc2C)cc1	none (no result: E-sel TNF inh)
CCOC(=O)c1sc(N)c(C#N)c1COC(=O)CNC(=O)c1cc(OC)c(OC)c(OC)c1	CYP2C9 inhib 64, CYP2C19 inh 53
Cc1cc(N2CCN(c3cccc(C)c3C)CC2)nc(-c2ccccc2)n1	none (no result: CYP2C19 activ, CYP2C9 act, CYP2C9 inhib, CYP2C19 inh)
Cc1nc2nc3c(cn2n1)C(=O)CCC3	none
O=S1(=O)N=C(Oc2ccccc2)c2ccccc21	none (no result: F-actin modifier, E-sel TNF inh)
c1ccc(C(Cc2nc(-c3cccnc3)no2)c2ccccc2)cc1	CYP2C9 inhib 53.1, CYP2C19 inh 96.8
COC(=O)/C=C1\S/C(=N/NC(=O)c2ccccc2)NC1=O	CYP2C9 inhib 81
Cc1ccc(Cl)c(OCC(O)CN(CCO)CCO)c1 (stereo not given)	none (no result: E-sel TNF inh)
O=C(COC(=O)C1CC2C=CC1C2)NCc1ccccc1Cl (stereo not given)	none (no result: CYP2C19 activ, CYP2C9 act, F-actin modifier, CYP2C9 inhib, CYP2C19 inh)
COc1ccc(N/C(N)=N/c2nc(CSc3ccc(Cl)cc3)cc(=O)[nH]2)cc1	CYP2C19 inh 66
O=C(Nc1ccc(-c2nc3ccc(NC(=O)c4cccs4)cc3[nH]2)cc1)c1cccs1	none (no result: F-actin modifier)
COc1ccc(S(=O)(=O)Cc2ccc(C(=O)N3CCN(c4ncccn4)CC3)o2)cc1	none (no result: CYP2C19 activ, CYP2C9 act, CYP2C9 inhib, CYP2C19 inh)
Cc1cc(NC(=O)C2CCN(S(=O)(=O)c3cnc[nH]3)CC2)ccc1Br	CYP2C9 inhib 79 (no result: F-actin modifier)
CC(=O)c1ccc(NS(=O)(=O)Cc2ccc(Cl)cc2)cc1	CYP2C9 inhib 77, CYP2C19 inh 74
CC(=O)N1CCN(c2ccccc2NC(=O)COc2ccc(Cl)cc2Cl)CC1	CYP2C19 inh 78
COc1cccc(NC(=S)/C(=C(\[O-])c2ccc(C)c([N+](=O)[O-])c2)[n+]2ccccc2)c1	none
COc1ccc(Cn2nnnc2C(C(C)C)N(Cc2ccco2)Cc2cccs2)cc1 (stereo not given)	CYP2C9 inhib 66.0, CYP2C19 inh 56.4
CN(C)S(=O)(=O)N1CCN(c2ccccc2Cl)CC1	CYP2C9 inhib 81, CYP2C19 inh 92 (no result: E-sel TNF inh)
COc1ccc(NC(=O)CN2CCC(C)CC2)cc1	CYP2C19 inh 89
O=C(COC(=O)C1CCC1)NCc1ccccc1Cl	CYP2C19 inh 88
c1ccc(COn2nnc3ccccc32)c(COn2nnc3ccccc32)c1	CYP2C9 inhib 93, CYP2C19 inh 99

Compound activity as filed in PubChem.
